# From PubChem BioAssay (NCI)
# This is part of a sample that, as a whole, favours compounds with a hit. Of some 83,000 tested, about 20% had one in any assay.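 Results are percent growth after 48 hours of single-concentration exposure. 100 means growth as in untreated cells, lower positive values show inhibition; negative values down to -100 show cell death.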 Unmarked numbers belong to inactive results. Active and inactive are the calls of the source. The calls were made as follows: active = growth percent below 10; inactive = the rest.
# Key:
# Test in all cases: NCI-60 one-dose screen, 48 h (100 = growth as untreated, 0 = no growth, -100 = all killed)
# DU-145 prostate = details: 10 µM unless noted
# K-562 leukemia = details: 10 µM unless noted
# MALME-3M melanoma = details: 10 µM unless noted
# MDA-MB-231 breast = details: 10 µM unless noted
# RXF 393 renal = details: 10 µM unless noted
# SF-268 CNS = details: 10 µM unless noted
# SF-295 CNS = details: 10 µM unless noted
# SF-539 CNS = details: 10 µM unless noted
# UACC-257 melanoma = details: 10 µM unless noted
# M14 melanoma = details: 10 µM unless noted
# HCT-15 colon = details: 10 µM unless noted
# HT29 colon = details: 10 µM unless noted
# SNB-75 CNS = details: 10 µM unless noted
# SNB-19 CNS = details: 10 µM unless noted
# U251 CNS = details: 10 µM unless noted
# PC-3 prostate = details: 10 µM unless noted
# SK-MEL-5 melanoma = details: 10 µM unless noted
# UACC-62 melanoma = details: 10 µM unless noted
# LOX IMVI melanoma = details: 10 µM
# SK-MEL-28 melanoma = details: 10 µM unless noted
SMILES,growth (DU-145 prostate),growth (K-562 leukemia),growth (MALME-3M melanoma),growth (MDA-MB-231 breast),growth (RXF 393 renal),growth (SF-268 CNS),growth (SF-295 CNS),growth (SF-539 CNS),growth (UACC-257 melanoma) [%],growth (M14 melanoma),growth (HCT-15 colon),growth (HT29 colon),growth (SNB-75 CNS),growth (SNB-19 CNS),growth (U251 CNS),growth (PC-3 prostate),growth (SK-MEL-5 melanoma),growth (UACC-62 melanoma),growth (LOX IMVI melanoma),growth (SK-MEL-28 melanoma)
O=c1oc2ccccc2cc1-c1csc(N2N=C(c3ccccc3)CC2c2ccc(N3CCOCC3)cc2)n1 (stereo not given),113%,107%,116%,90.3%,112%,127%,105%,100%,119,103%,96.6%,117%,101%,116%,109%,102%,105%,92.2%,86.7%,109%
Cc1ccc(S(=O)(=O)c2nc(S(=O)(=O)c3ccc(C)cc3)c(Cl)s2)cc1,-22.5% (active),5.15% (active),-90.4% (active),-54.5% (active),-76.9% (active),108%,94%,-62% (active),67.2,23.7%,-87.6% (active),-77.5% (active),108%,81.4%,-38.5% (active),18%,76.4%,39.7%,-93% (active),29.4%
COc1cc2oc(-c3cccc(NC(=O)[C@H](CC(N)=O)NC(=O)OC(C)(C)C)c3)cc(=O)c2c(OC)c1OC,97.1%,77.1%,107%,97.7%,69.4%,90.2%,103%,78%,112,115%,99.8%,97.8%,95.9%,96%,90.1%,75.8%,87.6%,82%,81.5%,94%
COc1ccc2[nH]cc(-c3nnc(N)nc3-c3cn(C)c4ncc(Br)cc34)c2c1,93%,52.5%,121%,45.8%,27.1%,81.4%,83.1%,66.5%,106,105%,68.5%,82.6%,31.7%,69.6%,75.1%,72.9%,85.7%,68.5%,71.9%,54%
CC1(C)CC[C@]2(C(=O)O)CC[C@]3(C)C(=CCC4[C@@]5(C)C[C@@H](O)[C@@H]6OC(c7ccc(F)cc7)OC[C@@]6(C)C5CC[C@]43C)C2C1 (stereo not given in full),28.7%,14.9%,39%,50.6%,42.8%,41.3%,32.7%,50.8%,42.3,40.4%,13.4%,25.4%,82.3%,34.9%,14.7%,17.6%,17.2%,45.5%,19.9%,53.9%
Nc1nnc(-c2c[nH]c3ccc(Br)cc23)c(-c2c[nH]c3ncc(Br)cc23)n1,55.7%,18.8%,39.2%,45.8%,2.79% (active),47.7%,41.2%,41.5%,59.5,38.6%,26.9%,43.6%,50.2%,47%,41.8%,29.1%,44.2%,25.3%,31.8%,37.5%
OCC1(CCCc2ccccc2)CCCN(c2nccc3ccccc23)C1 (stereo not given),68.3%,18.6%,24.8%,52.1%,61.1%,61.8%,17%,43.1%,10.6,8.76% (active),27.7%,21.3%,40.5%,44.2%,40.1%,52.2%,-60% (active),38.7%,35.8%,32.4%
Cc1ccc(C2=NN(c3nc(-c4cc5ccccc5oc4=O)cs3)C(c3ccc(C)cc3)C2)cc1 (stereo not given),113%,101%,91.6%,84.4%,103%,120%,99.6%,93.9%,112,106%,91.7%,124%,96.2%,94.7%,99.9%,99.9%,101%,91.2%,91.2%,123%
COc1cc2nc(SCc3ccccc3)n(-c3ccc(Cl)cc3)c(=O)c2cc1OC,-10% (active),2.35% (active),-40.8% (active),-6.51% (active),-38.8% (active),-12.9% (active),-59.9% (active),-83.6% (active),38.3,20.1%,33.6%,45.4%,-49.5% (active),-30% (active),-73.1% (active),1.2% (active),82.9%,29.3%,-100% (active),21.6%
O=C(c1ccccc1)C(c1c[nH]c2ccccc12)c1c[nH]c2ccccc12,71.7%,10.3%,72.8%,57.5%,46.8%,60.3%,85.4%,85.4%,76.8,61.1%,13%,22.9%,72.4%,91.7%,59.9%,38.6%,92.5%,60.4%,-48.4% (active),76.9%
C#CCOc1cc(N(CC)CC)ccc1C(C(=O)NC(C)(C)C)N(C(=O)C1CCc2cc(F)ccc2O1)c1cc(C)cc(C)c1 (stereo not given),58.1%,16.4%,59.4%,46.7%,42.9%,38.2%,33.5%,53.5%,42.5,39.9%,31.9%,40.4%,45.7%,38.3%,19.5%,13.2%,44.7%,33.8%,32.5%,62.9%
CC(=O)OCC1OC(OC2C(COC(C)=O)OC(n3cc(COc4ccc5ccc(=O)oc5c4)nn3)C(OC(C)=O)C2OC(C)=O)C(OC(C)=O)C(OC(C)=O)C1OC(C)=O (stereo not given),108%,92.1%,101%,101%,90.5%,91.8%,113%,100%,112,107%,102%,114%,69.2%,100%,106%,98.8%,99.2%,94.2%,104%,109%
N/C(=N\c1nc2ccccc2s1)NC(=O)Nc1ccc(Cl)cc1Cl,-74.2% (active),9.51% (active),-75.2% (active),-83.4% (active),-84% (active),-2.76% (active),-98.5% (active),-78.2% (active),18.8,-53.6% (active),-25.7% (active),-90.1% (active),-68.8% (active),-23.5% (active),-97.9% (active),-2.3% (active),-56.5% (active),-49.8% (active),-96.8% (active),-33.2% (active)
COc1ccc(/C=C2\C(=N)N=C(SCc3nc4ccccc4[nH]3)NC2=O)cc1,115%,112%,102%,105%,122%,109%,103%,103%,108,112%,104%,116%,103%,104%,101%,122%,101%,103%,98.3%,118%
